Inconclusive results are not listed. Active and inactive are the calls of the source. Unless noted, calls come from the whole dose curve; as a rule, active = well fitted curve in the direction sought with a large enough effect; inconclusive = small, poorly fitted or top-dose-only effect, or another doubt; inactive = no such curve, though single readings can be large; an effect the other way counts as inactive or inconclusive.
Experiments:
[1] = biological target: Alpha-galactosidase (Coffea arabica) (UniProt Q42656); assay: Counterscreen for Glucocerebrosidase Inhibitors: qHTS Assay for Coffee Bean alpha-Galactosidase at pH 4.5 (AID 957); note: series mostly up to about 77 µM
Summary of the method: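 Quantitative HTS of compounds (0.7 nM to 77 uM) against coffee bean alpha-galactosidase at pH 4.5, measuring 4-methylumbelliferone fluorescence released from 80 uM substrate.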

[2] = biological target: Alpha-galactosidase (Coffea arabica) (UniProt Q42656); assay: Counterscreen for Glucocerebrosidase Inhibitors: qHTS Assay for Coffee Bean alpha-Galactosidase at pH 5.9 (AID 998)
Summary of the method: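 Enzyme 2 nM + cpd (0.7 nM–77 uM titration) + 4-MU-alpha-Gal 80 uM, pH 5.9 citrate/Tween-20, RT 20 min, NaOH/glycine stop pH 10, fluor 365/440. Normalized to no-enzyme and full-activity controls; Hill-fit AC50.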

[3] = Validation screen for inhibitors of Lassa infection (AID 463096; calls by dose curve)
[4] = Inducers of the Endoplasmic Reticulum Stress Response (ERSR) in human glioma: Validation (AID 504836)
Summary of the method: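 Stably transfected U87-MG glioma cells carrying a GRP78-based luciferase sensor; 16 h compound incubation. Luminescence end-point read 10 min after Bright-Glo addition at room temperature.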

[5] = qHTS for Inhibitors of the Functional Ribonucleoprotein Complex (vRNP) of Lassa (LASV) Arenavirus: LASV Primary Screen - GLuc reporter signal (AID 1347082; calls by dose curve; tested in HEK293 reporter line; note: series mostly up to about 57 µM; nearly all actives have a fitted effect of over 60% in size)
[6] = qHTS for Inhibitors of the Functional Ribonucleoprotein Complex (vRNP) of Lassa (LASV) Arenavirus: Viability assay - alamar blue signal for LASV Primary Screen (AID 1347083; calls by dose curve; tested in HEK293 reporter line; note: series mostly up to about 57 µM; nearly all actives have a fitted effect of over 80% in size)
[7] = qHTS for Inhibitors of the Functional Ribonucleoprotein Complex (vRNP) of Lymphocytic Choriomeningitis Arenaviruses (LCMV): Viability assay - alamar blue signal for LCMV Primary Screen (AID 1347085; calls by dose curve; tested in HEK293 reporter line; note: series mostly up to about 57 µM; nearly all actives have a fitted effect of over 80% in size)
[8] = biological target: Nucleoprotein (Lymphocytic choriomeningitis virus (strain Armstrong)) (UniProt P09992); assay: qHTS for Inhibitors of the Functional Ribonucleoprotein Complex (vRNP) of Lymphocytic Choriomeningitis Arenaviruses (LCMV): LCMV Primary Screen - GLuc reporter signal (AID 1347086; calls by dose curve; note: series mostly up to about 57 µM; nearly all actives have a fitted effect of over 70% in size)

Measured: Potency

Sequence of Nucleoprotein (Lymphocytic choriomeningitis virus (strain Armstrong)) (P09992 whole entry, looked up): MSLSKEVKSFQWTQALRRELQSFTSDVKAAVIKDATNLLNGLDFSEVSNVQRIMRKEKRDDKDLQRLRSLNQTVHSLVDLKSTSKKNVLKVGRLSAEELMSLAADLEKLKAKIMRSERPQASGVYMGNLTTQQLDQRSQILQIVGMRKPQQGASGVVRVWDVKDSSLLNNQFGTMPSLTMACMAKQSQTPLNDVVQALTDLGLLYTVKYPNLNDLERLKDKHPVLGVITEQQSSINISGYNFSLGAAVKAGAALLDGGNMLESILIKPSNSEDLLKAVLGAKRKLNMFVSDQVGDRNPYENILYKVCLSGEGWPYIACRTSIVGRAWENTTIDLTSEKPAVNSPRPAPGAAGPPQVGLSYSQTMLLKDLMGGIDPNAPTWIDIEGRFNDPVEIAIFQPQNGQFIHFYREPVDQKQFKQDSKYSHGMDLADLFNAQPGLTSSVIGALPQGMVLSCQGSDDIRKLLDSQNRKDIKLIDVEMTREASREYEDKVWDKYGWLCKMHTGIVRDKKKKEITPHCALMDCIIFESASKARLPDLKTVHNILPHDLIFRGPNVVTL
Sequence of Alpha-galactosidase (Coffea arabica) (Q42656 whole entry, looked up): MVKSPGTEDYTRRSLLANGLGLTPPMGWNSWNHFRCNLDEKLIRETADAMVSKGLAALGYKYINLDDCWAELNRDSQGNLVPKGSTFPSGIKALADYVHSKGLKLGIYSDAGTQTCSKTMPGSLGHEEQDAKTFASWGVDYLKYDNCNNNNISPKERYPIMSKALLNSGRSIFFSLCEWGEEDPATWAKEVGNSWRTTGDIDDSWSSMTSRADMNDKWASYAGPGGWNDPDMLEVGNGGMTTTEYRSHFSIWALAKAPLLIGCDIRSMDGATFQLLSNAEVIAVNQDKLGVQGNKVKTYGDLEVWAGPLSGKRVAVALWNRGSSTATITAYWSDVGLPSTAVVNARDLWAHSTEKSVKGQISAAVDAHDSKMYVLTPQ

CC(=O)N[C@@H](Cc1c[nH]c2ccccc12)C(=O)OCc1cc(C(F)(F)F)cc(C(F)(F)F)c1
inactive: all assays above

Cc1cccc(C(=O)NCN2CCN(c3ccccc3C#N)CC2)c1
inactive: all assays above

COc1cccc(C(=O)NCCN2CCN(c3ccc(Cl)cc3)CC2)c1
not listed: [1]
inactive: all other assays above

O=C(O)C1=CCCN(CCON=C(c2ccccc2)c2ccccc2)C1
inactive: all assays above

O=C(O)C1=CCCNC1
inactive: all assays above

Nc1ccc(-c2nc3ccc(-c4nc5ccc(N)cc5[nH]4)cc3[nH]2)cc1
inactive: all assays above

Clc1ccc(N2CCN(Cc3c[nH]c4ncccc34)CC2)cc1
inactive: all assays above

c1ccc(-c2ccccn2)nc1
inactive: all assays above

COC(=O)c1c(C)[nH]c(C)c1C(=O)c1ccccc1Cc1ccccc1
inactive: all assays above

O=C(Nc1cccc(C(=O)Nc2ccc(S(=O)(=O)O)c3cc(S(=O)(=O)O)cc(S(=O)(=O)O)c23)c1)Nc1cccc(C(=O)Nc2ccc(S(=O)(=O)O)c3cc(S(=O)(=O)O)cc(S(=O)(=O)O)c23)c1
inactive: all assays above

NC(N)=NC(N)=Nc1ccccc1
inactive: all assays above

CCC(=O)N1CCN(C(=O)c2ccccc2)CC1
not listed: [1]
inactive: all other assays above

CCCCCCCCCCC/C=C\C(C)(C)/C=C\CCCC(=O)O
not listed: [1]
inactive: all other assays above

NCCCCN=C(N)N
inactive: all assays above

CCCCN1CCC(n2c(=O)[nH]c3ccccc32)CC1
inactive: all assays above

N=c1c[n+](N2CCOCC2)[n-]o1
inactive: all assays above

NC(=O)C(=O)O
not listed: [1]
inactive: all other assays above

N[C@@H](CS(=O)O)C(=O)O
inactive: all assays above

Cc1nc(N=Nc2cc(S(=O)(=O)O)c3cc([N+](=O)[O-])cc(S(=O)(=O)O)c3c2)c(COP(=O)(O)O)c(C=O)c1O
inactive: all assays above

COc1cc(/C=C(\C#N)C(=O)c2ccc(O)c(O)c2)cc(I)c1O
inactive: all assays above

NCCSSCCN
inactive: all assays above

COc1cc(N)c(Cl)cc1C(=O)OCCN1CCCCC1
inactive: all assays above

Cc1nc(N=Nc2ccc(C(=O)O)cc2)c(COP(=O)(O)O)c(C=O)c1O
inactive: all assays above

CCCCCCCCCCCCCCC[C@H](O)[C@H](N)CO
inactive: all assays above

Cn1c(=O)[nH]c2ncn(C)c2c1=O
inactive: all assays above

CN1CCc2ccccc2Cc2[nH]c3ccccc3c2CC1
inactive: all assays above

COC(=O)[C@H](NC(=O)c1cc(-c2ccccc2)nc2ccccc12)c1ccccc1
inactive: all assays above

O=[N+]([O-])c1cccc2c(Br)[nH]nc12
inactive: all assays above

COc1cc(CC(=O)O)ccc1O
inactive: all assays above

CC(=O)SCC[N+](C)(C)C
inactive: all assays above

N#C/C(=C\c1ccc(O)c(O)c1)C(=O)c1ccc(O)c(O)c1
inactive: all assays above

NS(=O)(=O)c1cccc2c1c([N+](=O)[O-])cc1nc(O)c(O)nc12
inactive: all assays above
